Changes are numbered by the printed parent chain.
Experiments:
Test in all cases: PBM; 200 nM protein, PBS
Conditions in all cases: dsDNA, one strand shown
PAX4 [1] = target: T1, PAX4 (Homo sapiens, UniProt O43316 9-242, R200K)
T1 sequence: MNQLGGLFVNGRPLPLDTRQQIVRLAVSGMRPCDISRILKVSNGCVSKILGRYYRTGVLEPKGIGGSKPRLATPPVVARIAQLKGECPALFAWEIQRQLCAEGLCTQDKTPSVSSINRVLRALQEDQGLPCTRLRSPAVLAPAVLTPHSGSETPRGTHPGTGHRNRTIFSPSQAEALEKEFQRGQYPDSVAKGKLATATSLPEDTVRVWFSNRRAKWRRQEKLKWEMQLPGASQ

PAX4 [2] = target: T2, PAX4 (Homo sapiens, UniProt O43316 9-242)
T2 sequence: T1 sequence with K192R

PAX4 [3] = target: T3, PAX4 (Homo sapiens, UniProt O43316 9-242, R200Q)
T3 sequence: T1 sequence with K192Q

PAX4 [4] = target: T4, PAX4 (Homo sapiens, UniProt O43316 9-242, F177V)
T4 sequence: T1 sequence with F169V, K192R

PAX4 [5] = target: T5, PAX4 (Homo sapiens, UniProt O43316 9-242, F177Y)
T5 sequence: T1 sequence with F169Y, K192R

PAX4 [6] = target: T6, PAX4 (Homo sapiens, UniProt O43316 9-242, R227W)
T6 sequence: T1 sequence with K192R, R219W

CRX = CRX (Homo sapiens, UniProt O43186 26-111, R41L)
Chain of CRX (O43186 26-111 R41L): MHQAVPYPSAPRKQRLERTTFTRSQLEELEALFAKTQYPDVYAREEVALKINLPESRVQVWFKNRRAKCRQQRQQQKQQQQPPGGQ

PRRX1 [7] = target: PRRX1 (Homo sapiens, UniProt P54821 80-166, F113S)
Chain of PRRX1 (Homo sapiens, UniProt P54821 80-166, F113S) (P54821 80-166 F113S): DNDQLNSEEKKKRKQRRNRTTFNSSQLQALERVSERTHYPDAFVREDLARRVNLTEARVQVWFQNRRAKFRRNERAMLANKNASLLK

HOXB6 = HOXB6 (Homo sapiens, UniProt P17509 132-218, K202E)
Chain of HOXB6 (P17509 132-218 K202E): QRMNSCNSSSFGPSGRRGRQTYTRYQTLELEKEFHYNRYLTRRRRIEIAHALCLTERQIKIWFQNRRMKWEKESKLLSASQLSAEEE

ALX3 [8] = target: ALX3 (Homo sapiens, UniProt O95076 139-225, N203Q)
Chain of ALX3 (Homo sapiens, UniProt O95076 139-225, N203Q) (O95076 139-225 N203Q): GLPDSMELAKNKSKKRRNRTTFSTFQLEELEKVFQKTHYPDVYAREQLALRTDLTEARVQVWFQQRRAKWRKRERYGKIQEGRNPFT

ALX3 [9] = target: ALX3 (Homo sapiens, UniProt O95076 139-225, N203S)
Chain of ALX3 (Homo sapiens, UniProt O95076 139-225, N203S) (O95076 139-225 N203S): as the sequence (O95076 139-225 N203Q) above, with Q65S counted along it

PRRX1 [10] = target: PRRX1 (Homo sapiens, UniProt P54821 80-166)
Chain of PRRX1 (Homo sapiens, UniProt P54821 80-166) (P54821 80-166): as the sequence (P54821 80-166 F113S) above, with S34F counted along it

For CCCGCGCG, the binding signal (PAX4 [1]) was 9.26 upbm affinity estimate (log intensity, higher = more binding, comparable within an allelic series), the binding signal (PAX4 [2]) was 9.11 upbm affinity estimate (log intensity, higher = more binding, comparable within an allelic series) and the binding signal (PAX4 [3]) was 9.18 upbm affinity estimate (log intensity, higher = more binding, comparable within an allelic series). For the same sequence, the binding signal (PAX4 [4]) was 9.01 upbm affinity estimate (log intensity, higher = more binding, comparable within an allelic series), the binding signal (PAX4 [5]) was 9.06 upbm affinity estimate (log intensity, higher = more binding, comparable within an allelic series) and the binding signal (PAX4 [6]) was 9.19 upbm affinity estimate (log intensity, higher = more binding, comparable within an allelic series).
AGGTTGCC was tested, and the binding signal (PAX4 [1]) was 9.39 upbm affinity estimate (log intensity, higher = more binding, comparable within an allelic series), the binding signal (PAX4 [2]) was 9.33 upbm affinity estimate (log intensity, higher = more binding, comparable within an allelic series) and the binding signal (PAX4 [3]) was 9.49 upbm affinity estimate (log intensity, higher = more binding, comparable within an allelic series). For the same sequence, the binding signal (PAX4 [4]) was 9.35 upbm affinity estimate (log intensity, higher = more binding, comparable within an allelic series), the binding signal (PAX4 [5]) was 9.33 upbm affinity estimate (log intensity, higher = more binding, comparable within an allelic series) and the binding signal (PAX4 [6]) was 9.35 upbm affinity estimate (log intensity, higher = more binding, comparable within an allelic series).
With CTTCGTTC the binding signal (PAX4 [1]) was 9.33 upbm affinity estimate (log intensity, higher = more binding, comparable within an allelic series), the binding signal (PAX4 [2]) was 9.37 upbm affinity estimate (log intensity, higher = more binding, comparable within an allelic series) and the binding signal (PAX4 [3]) was 9.51 upbm affinity estimate (log intensity, higher = more binding, comparable within an allelic series). The binding signal (PAX4 [4]) was 9.56 upbm affinity estimate (log intensity, higher = more binding, comparable within an allelic series), the binding signal (PAX4 [5]) was 9.5 upbm affinity estimate (log intensity, higher = more binding, comparable within an allelic series) and the binding signal (PAX4 [6]) was 9.58 upbm affinity estimate (log intensity, higher = more binding, comparable within an allelic series).
ATTAGCTA was tested, and the binding signal (PAX4 [1]) was 11.4 upbm affinity estimate (log intensity, higher = more binding, comparable within an allelic series), the binding signal (PAX4 [2]) was 11.7 upbm affinity estimate (log intensity, higher = more binding, comparable within an allelic series) and the binding signal (PAX4 [3]) was 11.4 upbm affinity estimate (log intensity, higher = more binding, comparable within an allelic series). For the same sequence, the binding signal (PAX4 [4]) was 10.2 upbm affinity estimate (log intensity, higher = more binding, comparable within an allelic series), the binding signal (PAX4 [5]) was 10.6 upbm affinity estimate (log intensity, higher = more binding, comparable within an allelic series) and the binding signal (PAX4 [6]) was 10.6 upbm affinity estimate (log intensity, higher = more binding, comparable within an allelic series).
With TGTATTAA the binding signal (PAX4 [1]) was 11.7 upbm affinity estimate (log intensity, higher = more binding, comparable within an allelic series) and the binding signal (CRX) was 10.9 upbm affinity estimate (log intensity, higher = more binding, comparable within an allelic series).
For AGTGTTAG, the binding signal (PAX4 [1]) was 10.5 upbm affinity estimate (log intensity, higher = more binding, comparable within an allelic series), the binding signal (PAX4 [2]) was 10.6 upbm affinity estimate (log intensity, higher = more binding, comparable within an allelic series) and the binding signal (PAX4 [4]) was 9.92 upbm affinity estimate (log intensity, higher = more binding, comparable within an allelic series). For the same sequence, the binding signal (PAX4 [5]) was 10 upbm affinity estimate (log intensity, higher = more binding, comparable within an allelic series) and the binding signal (PAX4 [6]) was 10.1 upbm affinity estimate (log intensity, higher = more binding, comparable within an allelic series).
In the case of ATTACCCG, the binding signal (PAX4 [1]) was 10.6 upbm affinity estimate (log intensity, higher = more binding, comparable within an allelic series), the binding signal (PAX4 [2]) was 11 upbm affinity estimate (log intensity, higher = more binding, comparable within an allelic series) and the binding signal (PAX4 [4]) was 9.93 upbm affinity estimate (log intensity, higher = more binding, comparable within an allelic series). For the same sequence, the binding signal (PAX4 [5]) was 9.92 upbm affinity estimate (log intensity, higher = more binding, comparable within an allelic series) and the binding signal (PAX4 [6]) was 10.1 upbm affinity estimate (log intensity, higher = more binding, comparable within an allelic series).
For ATGAATTA, the binding signal (PAX4 [1]) was 11.7 upbm affinity estimate (log intensity, higher = more binding, comparable within an allelic series), the binding signal (PAX4 [2]) was 12.2 upbm affinity estimate (log intensity, higher = more binding, comparable within an allelic series) and the binding signal (PAX4 [3]) was 11.8 upbm affinity estimate (log intensity, higher = more binding, comparable within an allelic series). The binding signal (PAX4 [4]) was 10.7 upbm affinity estimate (log intensity, higher = more binding, comparable within an allelic series), the binding signal (PAX4 [5]) was 11.2 upbm affinity estimate (log intensity, higher = more binding, comparable within an allelic series) and the binding signal (PAX4 [6]) was 11 upbm affinity estimate (log intensity, higher = more binding, comparable within an allelic series).
In the case of CGAATTAA, the binding signal (PAX4 [1]) was 12 upbm affinity estimate (log intensity, higher = more binding, comparable within an allelic series), the binding signal (PAX4 [2]) was 12.6 upbm affinity estimate (log intensity, higher = more binding, comparable within an allelic series) and the binding signal (PAX4 [3]) was 11.9 upbm affinity estimate (log intensity, higher = more binding, comparable within an allelic series). The binding signal (PAX4 [4]) was 10.6 upbm affinity estimate (log intensity, higher = more binding, comparable within an allelic series), the binding signal (PAX4 [5]) was 11.2 upbm affinity estimate (log intensity, higher = more binding, comparable within an allelic series) and the binding signal (PAX4 [6]) was 11.1 upbm affinity estimate (log intensity, higher = more binding, comparable within an allelic series).
In the case of ATAATTTA, the binding signal (PRRX1 [7]) was 11.2 upbm affinity estimate (log intensity, higher = more binding, comparable within an allelic series), the binding signal (HOXB6) was 10 upbm affinity estimate (log intensity, higher = more binding, comparable within an allelic series) and the binding signal (ALX3 [8]) was 8.61 upbm affinity estimate (log intensity, higher = more binding, comparable within an allelic series). The binding signal (PAX4 [4]) was 10.8 upbm affinity estimate (log intensity, higher = more binding, comparable within an allelic series), the binding signal (PAX4 [5]) was 11 upbm affinity estimate (log intensity, higher = more binding, comparable within an allelic series) and the binding signal (PAX4 [6]) was 11 upbm affinity estimate (log intensity, higher = more binding, comparable within an allelic series). For the same sequence, the binding signal (ALX3 [9]) was 8.73 upbm affinity estimate (log intensity, higher = more binding, comparable within an allelic series) and the binding signal (PRRX1 [10]) was 13.2 upbm affinity estimate (log intensity, higher = more binding, comparable within an allelic series).
In the case of AATTATAC, the binding signal (PRRX1 [7]) was 11.1 upbm affinity estimate (log intensity, higher = more binding, comparable within an allelic series) and the binding signal (HOXB6) was 9.99 upbm affinity estimate (log intensity, higher = more binding, comparable within an allelic series).
GAGCTCGC was tested, and the binding signal (PAX4 [1]) was 9.35 upbm affinity estimate (log intensity, higher = more binding, comparable within an allelic series), the binding signal (PAX4 [2]) was 9.28 upbm affinity estimate (log intensity, higher = more binding, comparable within an allelic series) and the binding signal (PAX4 [3]) was 9.32 upbm affinity estimate (log intensity, higher = more binding, comparable within an allelic series). For the same sequence, the binding signal (PAX4 [4]) was 9.23 upbm affinity estimate (log intensity, higher = more binding, comparable within an allelic series), the binding signal (PAX4 [5]) was 9.12 upbm affinity estimate (log intensity, higher = more binding, comparable within an allelic series) and the binding signal (PAX4 [6]) was 9.26 upbm affinity estimate (log intensity, higher = more binding, comparable within an allelic series).
With CAGCCGGG the binding signal (PAX4 [1]) was 9.16 upbm affinity estimate (log intensity, higher = more binding, comparable within an allelic series), the binding signal (PAX4 [2]) was 9.21 upbm affinity estimate (log intensity, higher = more binding, comparable within an allelic series) and the binding signal (PAX4 [3]) was 9.22 upbm affinity estimate (log intensity, higher = more binding, comparable within an allelic series). For the same sequence, the binding signal (PAX4 [4]) was 9.02 upbm affinity estimate (log intensity, higher = more binding, comparable within an allelic series), the binding signal (PAX4 [5]) was 9.05 upbm affinity estimate (log intensity, higher = more binding, comparable within an allelic series) and the binding signal (PAX4 [6]) was 9.17 upbm affinity estimate (log intensity, higher = more binding, comparable within an allelic series).
CGTATTAG was tested, and the binding signal (PAX4 [1]) was 11.8 upbm affinity estimate (log intensity, higher = more binding, comparable within an allelic series), the binding signal (PAX4 [2]) was 12.3 upbm affinity estimate (log intensity, higher = more binding, comparable within an allelic series) and the binding signal (PAX4 [3]) was 11.4 upbm affinity estimate (log intensity, higher = more binding, comparable within an allelic series). For the same sequence, the binding signal (PAX4 [4]) was 10.6 upbm affinity estimate (log intensity, higher = more binding, comparable within an allelic series), the binding signal (PAX4 [5]) was 11.1 upbm affinity estimate (log intensity, higher = more binding, comparable within an allelic series) and the binding signal (PAX4 [6]) was 11.1 upbm affinity estimate (log intensity, higher = more binding, comparable within an allelic series). For the same sequence, the binding signal (CRX) was 10.6 upbm affinity estimate (log intensity, higher = more binding, comparable within an allelic series).
CCGCGAGC was tested, and the binding signal (PAX4 [1]) was 9.36 upbm affinity estimate (log intensity, higher = more binding, comparable within an allelic series), the binding signal (PAX4 [2]) was 9.36 upbm affinity estimate (log intensity, higher = more binding, comparable within an allelic series) and the binding signal (PAX4 [3]) was 9.27 upbm affinity estimate (log intensity, higher = more binding, comparable within an allelic series). For the same sequence, the binding signal (PAX4 [4]) was 9.16 upbm affinity estimate (log intensity, higher = more binding, comparable within an allelic series), the binding signal (PAX4 [5]) was 9.2 upbm affinity estimate (log intensity, higher = more binding, comparable within an allelic series) and the binding signal (PAX4 [6]) was 9.31 upbm affinity estimate (log intensity, higher = more binding, comparable within an allelic series).
GCCGCGCC was tested, and the binding signal (PAX4 [1]) was 9.1 upbm affinity estimate (log intensity, higher = more binding, comparable within an allelic series), the binding signal (PAX4 [2]) was 9.1 upbm affinity estimate (log intensity, higher = more binding, comparable within an allelic series) and the binding signal (PAX4 [3]) was 9.18 upbm affinity estimate (log intensity, higher = more binding, comparable within an allelic series). For the same sequence, the binding signal (PAX4 [4]) was 9.12 upbm affinity estimate (log intensity, higher = more binding, comparable within an allelic series), the binding signal (PAX4 [5]) was 9.11 upbm affinity estimate (log intensity, higher = more binding, comparable within an allelic series) and the binding signal (PAX4 [6]) was 9.16 upbm affinity estimate (log intensity, higher = more binding, comparable within an allelic series).
TATTTTAA was tested, and the binding signal (PAX4 [1]) was 11 upbm affinity estimate (log intensity, higher = more binding, comparable within an allelic series), the binding signal (PAX4 [2]) was 11.2 upbm affinity estimate (log intensity, higher = more binding, comparable within an allelic series) and the binding signal (PAX4 [3]) was 11 upbm affinity estimate (log intensity, higher = more binding, comparable within an allelic series). The binding signal (PAX4 [5]) was 10.6 upbm affinity estimate (log intensity, higher = more binding, comparable within an allelic series) and the binding signal (PAX4 [6]) was 10.6 upbm affinity estimate (log intensity, higher = more binding, comparable within an allelic series).
CGGCCGGC was tested, and the binding signal (PAX4 [1]) was 9.17 upbm affinity estimate (log intensity, higher = more binding, comparable within an allelic series), the binding signal (PAX4 [2]) was 9.29 upbm affinity estimate (log intensity, higher = more binding, comparable within an allelic series) and the binding signal (PAX4 [3]) was 9.07 upbm affinity estimate (log intensity, higher = more binding, comparable within an allelic series). The binding signal (PAX4 [4]) was 9.01 upbm affinity estimate (log intensity, higher = more binding, comparable within an allelic series), the binding signal (PAX4 [5]) was 9 upbm affinity estimate (log intensity, higher = more binding, comparable within an allelic series) and the binding signal (PAX4 [6]) was 9.07 upbm affinity estimate (log intensity, higher = more binding, comparable within an allelic series).

— publication PMC11006913
